The results in this text go back to PubChem BioAssay (NCATS).

Results filed as inconclusive are left out. Active and inactive are the calls of the source. The call rests on the fitted dose curve; in most records, active means well fitted cell-killing curve with a large enough effect; inconclusive means small, poorly fitted or top-dose-only effect, or effect the other way; inactive means no such curve, though single readings can be large or run the other way.

Assay [1] can be described thus: Quantitative High-Throughput drug screen in 47 multiple myeloma cell lines against the NCATS MIPE library collection: XG1_PLB cell viability assay (AID 1919866). Further: nearly all actives have a fitted effect of over 35% in size. The essentials: (§1)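 ATP-based CellTiter-Glo luminescence after 48 h drug exposure (37 °C, 5% CO2) of 500 myeloma cells per well. DMSO-only wells set 100% viability, media-only wells 0%; MIPE 4.0 library added by pin tool.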

The nature of assay [2]: Quantitative High-Throughput drug screen in 47 multiple myeloma cell lines against the NCATS MIPE library collection: VP6_DJ cell viability assay (AID 1919867). Further: nearly all actives have a fitted effect of over 40% in size. The method, boiled down: as §1
The nature of assay [3]: Quantitative High-Throughput drug screen in 47 multiple myeloma cell lines against the NCATS MIPE library collection: PE2_PLB cell viability assay (AID 1919869). Further: nearly all actives have a fitted effect of over 35% in size. The essentials: as §1
Assay [4] can be described thus: Quantitative High-Throughput drug screen in 47 multiple myeloma cell lines against the NCATS MIPE library collection: PCM6_Riken cell viability assay (AID 1919870). Further: nearly all actives have a fitted effect of over 30% in size. The method, boiled down:
as §1

The nature of assay [5]: Quantitative High-Throughput drug screen in 47 multiple myeloma cell lines against the NCATS MIPE library collection: OPM2_DSMZ cell viability assay (AID 1919872). Further: nearly all actives have a fitted effect of over 30% in size. The essentials:
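Approved and investigational drugs from MIPE 4.0 were added by pin tool to 500 cells per well. After 48 hours at 37C, ATP-based CellTiter-Glo luminescence indicated remaining viability.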

Assay [6] is described as follows: Quantitative High-Throughput drug screen in 47 multiple myeloma cell lines against the NCATS MIPE library collection: KMS11_JCRBsus cell viability assay (AID 1919873). Further: nearly all actives have a fitted effect of over 50% in size. The method, boiled down: as §1
The nature of assay [7]: Quantitative High-Throughput drug screen in 47 multiple myeloma cell lines against the NCATS MIPE library collection: KMS28BM_JCRB cell viability assay (AID 1919874). Further: nearly all actives have a fitted effect of over 35% in size. The method, boiled down: as §1
The nature of assay [8]: Quantitative High-Throughput drug screen in 47 multiple myeloma cell lines against the NCATS MIPE library collection: UTMC2_PLB cell viability assay (AID 1919868). Further: nearly all actives have a fitted effect of over 55% in size. The method, boiled down:
as §1

Assay [9] can be described thus: Quantitative High-Throughput drug screen in 47 multiple myeloma cell lines against the NCATS MIPE library collection: RPMI8226_ATCC cell viability assay (AID 1919871). Further: nearly all actives have a fitted effect of over 30% in size. The essentials:
as §1
Potency means the concentration at half of the fitted maximal effect.

Consider `CCCCC(CC)COC(=O)C(C#N)=C(c1ccccc1)c1ccccc1` (stereo not drawn), for which the Potency result in assay [1], in assay [2], in [3], in assay [4], in [5] and in [6] was “inactive” throughout. The Potency result in assay [7] was “inactive”.

For `Cc1ccc(Nc2nccc(N(C)c3ccc4c(C)n(C)nc4c3)n2)cc1S(N)(=O)=O`, the Potency in [1] was 9.35 µM (active); in [2] it was 16.6 µM (active); in [3], 16.6 µM (active); in assay [4], 4.69 µM (active). The Potency result in assay [7] was “inactive”.

Take `CN(c1nccc(=O)[nH]1)C1CCN(c2nc3ccccc3n2Cc2ccc(F)cc2)CC1`: the Potency in [1] is 18.7 µM (active); in assay [2], 23.5 µM (active); in [8], 16.6 µM (active). Besides, the Potency result in assay [9], in assay [5] and in assay [6] was “inactive” in each case.

As to `CN(C)[C@@H](CCOc1cccc2ccccc12)c1ccccc1`, the Potency in assay [1] was 16.6 µM (active); in assay [2] it was 26.4 µM (active); in [3] it was 23.5 µM (active); in assay [4], 18.7 µM (active); in assay [6], 23.5 µM (active); in assay [7] it was 18.7 µM (active).

For the molecule `CC1(C)C(=O)N(CCN2CCC(C(=O)c3ccc(F)cc3)CC2)c2ccccc21`, the Potency in assay [1] is 14.8 µM (active); in assay [2], 4.18 µM (active); in assay [3], 23.5 µM (active); in assay [7] it was 18.7 µM (active). The Potency result in assay [4] and in assay [5] was “inactive” each time.

On to `COC1=C(OC)C(=O)C(CCCCCCCCCCO)=C(C)C1=O`, for which the Potency was 16.6 µM (active) in assay [1]; 14.8 µM (active) in [2]; 26.4 µM (active) in [8]; 26.4 µM (active) in [3]; 16.6 µM (active) in assay [4]; 14.8 µM (active) in assay [6]. For the same molecule, the Potency result in assay [9] and in assay [5] was “inactive” each time.

For `O=C(NCCO[N+](=O)[O-])c1cccnc1`, the Potency entry in assay [1], in assay [2], in assay [3], in assay [4], in [5] and in assay [7] was “inactive” throughout.

As for `CN(C)CCc1c[nH]c2ccc(Cn3cncn3)cc12`, the Potency result in assay [1], in assay [8], in assay [3], in [4], in [5] and in [6] was “inactive” in each case. Moreover, in [7], the Potency result was “inactive”. In addition, the Potency in assay [2] was 2.09 µM (active).

Take `CCN(CC)CCOc1ccc(Nc2ncc3cc(-c4c(Cl)cccc4Cl)c(=O)n(C)c3n2)cc1`: the Potency in [1] is 0.59 µM (active); in assay [2] it was 0.0083 µM (active); in assay [8], 0.132 µM (active); in [3], 0.0418 µM (active); in [4], 0.935 µM (active); in assay [5] it was 1.18 µM (active). Further, the figures for the Potency in assay [6] and in assay [7] were 0.0418 µM (active) and 0.526 µM (active), respectively.

As to `O=C(c1ccccc1)c1ccc2n1CCC2C(=O)O` (stereo not drawn), the Potency is 9.35 µM (active) in assay [1]; 9.35 µM (active) in assay [2]; 14.8 µM (active) in assay [8]; 9.35 µM (active) in [3]; 10.5 µM (active) in [4]; 13.2 µM (active) in assay [6]. Besides, the Potency in [7] is 23.5 µM (active). The Potency result in assay [9] and in [5] was “inactive” throughout.

On to `CC1(C)CCC(C)(C)c2cc(NC(=O)c3ccc(C(=O)O)cc3)ccc21`, for which the Potency in [1] is 3.72 µM (active); in [2], 18.7 µM (active); in assay [3], 20.9 µM (active); in assay [6], 4.18 µM (active). The Potency entry in [5] and in [7] was “inactive” throughout.

On to `O=C(O)c1cc(=O)c2c(OCC(O)COc3cccc4oc(C(=O)O)cc(=O)c34)cccc2o1`, for which the Potency entry in assay [1], in assay [3], in assay [4], in assay [5], in assay [6] and in assay [7] was “inactive” throughout. For the same molecule, in assay [2], the Potency was 5.26 µM (active).

Take `O=Nc1c(-c2c(O)[nH]c3cc(Br)ccc23)[nH]c2ccccc12`: the Potency in assay [1] is 5.9 µM (active); in assay [2], 5.26 µM (active); in assay [8], 8.33 µM (active); in [3] it was 5.26 µM (active); in assay [4] it was 3.32 µM (active); in [5] it was 20.9 µM (active). The Potency in assay [6] was 3.72 µM (active).

In the case of `CCOC(=O)C1=C[C@@H](OC(CC)CC)[C@H](NC(C)=O)[C@@H](N)C1`, the Potency result in [1], in [2], in assay [3], in [4], in assay [9] and in assay [5] was “inactive” throughout. The Potency result in assay [6] and in assay [7] was “inactive” throughout.

Turning to `C[C@H](Cn1cnc2c(N)ncnc21)OCP(=O)(O)O`, the Potency result in [1], in assay [2], in [8], in assay [3], in [5] and in assay [6] was “inactive” each time. The Potency entry in assay [7] was “inactive”.

Regarding `CC(=O)NC[C@H]1CN(c2ccc(N3CCOCC3)c(F)c2)C(=O)O1`, the Potency result in [1], in [2], in [8], in [3], in assay [4] and in assay [5] was “inactive” each time. Also, the Potency result in assay [7] is “inactive”.

Consider `COc1ccccc1N1CCN(CCN(C(=O)C2CCCCC2)c2ccccn2)CC1`, for which the Potency is 7.43 µM (active) in assay [1] and 5.9 µM (active) in [2]. Moreover, the Potency result in assay [8], in assay [5], in assay [6] and in assay [7] was “inactive” throughout.

As to `O=C(O)CCNC(=O)c1ccc(N=Nc2ccc(O)c(C(=O)O)c2)cc1`, the Potency entry in assay [1], in assay [2], in assay [3], in assay [4], in assay [9] and in [5] was “inactive” each time. The Potency entry in assay [6] and in assay [7] was “inactive” each time.

As for `Cc1nc2n(c(=O)c1CCN1CCC(c3noc4cc(F)ccc34)CC1)CCCC2`, the Potency result in assay [1], in [3], in assay [4], in assay [5], in assay [6] and in assay [7] was “inactive” each time. Also, in assay [2], the Potency is 7.43 µM (active).

For `Oc1ccc(OCc2ccccc2)cc1`, the Potency result in [1], in assay [2], in assay [8], in [3], in assay [4] and in assay [5] was “inactive” each time. The Potency result in assay [6] and in assay [7] was “inactive” in each case.

As for `CN(C)c1ccc2nc3ccc(=[N+](C)C)cc-3sc2c1`, the Potency in [1] was 1.32 µM (active); in assay [2], 1.32 µM (active); in assay [8] it was 1.48 µM (active); in assay [3] it was 3.72 µM (active); in assay [4], 1.05 µM (active); in [9], 6.62 µM (active). Further, the Potency in [6] is 2.64 µM (active); in assay [7] it was 2.96 µM (active).
